Inconclusive results are not listed. Active and inactive are the calls of the source. Unless noted, no rule for the calls is given here.

A word on the remaining activity: it is the signal under treatment as a percentage of the control signal. By AC50 is commonly meant the concentration giving half of the maximal activity seen.

Tested on in the first test: not listed separately
Briefly: differential killing of epithelial or mesenchymal cells, primary screen, imaging, PC-3E GFP, TEM4-18 mCherry, co-culture (AID 1345086).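 Also: cells exposed to compound for 72 h before imaging.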 To be noted: imaging cell counts, measured here: mesenchymal TEM4-18 mCherry cell survival, at 1 µM.
As for `CC(O)CN1CCN(CC(=O)[O-])CCN(CC(=O)[O-])CCN(CC(=O)[O-])CC1.[Gd+3]` (stereo not given), the normalised cell number was 1.14. The compound `CC(C)c1c(CN(C)C(C)Cc2ccccc2)n(C)n(-c2ccccc2)c1=O` (stereo not given) yielded a normalised cell number of 0.98.

Turning to `O=[N+]([O-])c1ccc([As](=O)(O)O)cc1`, the normalised cell number was determined as 0.99.

In turn, `COP(=O)(OC)OC=C(Cl)Cl` had a normalised cell number of 1.2. On the same count and under the same terms, the figure for `COc1ccc(CN2CCNCC2)c(OC)c1OC` is 1.05. `COP(=O)(OC)C(O)C(Cl)(Cl)Cl` (stereo not given) showed a normalised cell number of 0.91.

Take `O=c1n(Cl)c(=O)n(Cl)c(=O)n1Cl`: the normalised cell number came to 1.

`CCOC(=O)CC(SP(=S)(OC)OC)C(=O)OCC` (stereo not given) displayed a normalised cell number of 1.16. Still for that read-out and setting: to `O=C(O)Cc1ccccc1` belongs 0.92.

The compound `CNCC(=O)c1ccc(O)c(O)c1` gave a normalised cell number of 1.47.

A further test relates to Aerobactin synthetase IucA (Klebsiella pneumoniae). Put plainly: IucA aerobactin synthetase inhibitors, biochemical, Tocris library, absorbance (AID 1345561).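 Also: 100% = enzyme without compound and 0% = no enzyme.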 To be noted: purified IucA enzyme assay, absorbance (OD) read-out; stronger effect = lower value;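 tested at 8 µM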.
With `FC(F)(F)c1cccc(C2=CCN(CCc3ccc4ccccc4c3)CC2)c1`, the remaining activity was 94.1% (inactive). For `Cc1ncsc1CCCl`, the remaining activity is 110% (inactive).

As to `C=CCN1C[C@H](C)N([C@H](c2ccc(C(=O)N(CC)CC)cc2)c2cccc(OC)c2)C[C@H]1C`, the remaining activity was 118% (inactive). As to `c1ccc(C2CC2)c(OCC2=NCCN2)c1`, the remaining activity is 102% (inactive). The same measure, in the same setting: the figure for `Fc1ccc(C(OCCN2CCN(CCCc3ccccc3)CC2)c2ccc(F)cc2)cc1` is 118% (inactive); for `CC(C)(C)OC(=O)c1ncn2c1[C@@H]1CCCN1C(=O)c1c(Br)cccc1-2` it is 103% (inactive); for `Cc1nnc2n1-c1sc(CCC(=O)N3CCOCC3)cc1C(c1ccccc1Cl)=NC2` it is 108% (inactive). The same measure, in the same setting: the figure for `Clc1cccc(SC2CCNCC2)n1` is 108% (inactive). The same measure, in the same setting: the figure for `CC(C)NCC(O)c1ccc(N)c(C#N)c1` (stereo not given) is 122% (inactive); for `O=C1NCN(c2ccccc2)C12CCN(CC1COc3ccccc3O1)CC2` (stereo not given) it is 104% (inactive). On to `N#CC(C#N)=Cc1ccc(O)c(O)c1`, for which the remaining activity is 122% (inactive). Same read-out and setting: to `O=C(O)c1ccc2[nH]cc(CCCCN3CC=C(c4ccccc4)CC3)c2c1` belongs 115% (inactive).

In another test the test system is Aerobactin synthetase IucA (Klebsiella pneumoniae, hypervirulent). Put plainly: IucA enzyme inhibition, biochemical, LOPAC library, absorbance readout (AID 1346212).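 Also: 100% = no compound wells and 0% = no enzyme wells.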 To be noted: IucA enzyme assay, absorbance (OD) readout; stronger effect = lower value;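 tested at 8 µM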.
As for `Cc1cccc(C)c1NC(=O)CN1CCCC1=O`, the remaining activity was 106% (inactive). Still for that read-out and setting: the figure for `CC(=O)[C@H]1CC[C@H]2[C@@H]3CC[C@H]4C[C@H](O)CC[C@]4(C)[C@H]3C(=O)C[C@]12C` is 112% (inactive); for `CCCN1CCC[C@@H]2Cc3nc(N)ncc3C[C@H]21` it is 118% (inactive); for `CN1[C@@H]2CC[C@H]1CC(OC(=O)c1cc(Cl)cc(Cl)c1)C2` (stereo not given in full) it is 96.1% (inactive). Turning to `C=CCN1C[C@H](C)N([C@H](c2ccc(C(=O)N(CC)CC)cc2)c2cccc(OC)c2)C[C@H]1C`, the remaining activity was 109% (inactive). As to `CCCCc1ccc(C(=O)O)nc1`, the remaining activity is 102% (inactive).

For `Cc1ccc(S(=O)(=O)N[C@@H](CCCCN)C(=O)CCl)cc1`, the remaining activity is 114% (inactive). Regarding `c1ccc(C2CC2)c(OCC2=NCCN2)c1`, the remaining activity is 98% (inactive).

Take `Fc1ccc(C(OCCN2CCN(CCCc3ccccc3)CC2)c2ccc(F)cc2)cc1`: the remaining activity is 111% (inactive). Still for that read-out and setting: to `CC[N+](CC)(CC)CC` belongs 93.6% (inactive). Still for that read-out and setting: the figure for `CCCCC/C=C\C/C=C\C/C=C\C/C=C\CCCC(=O)NCC(=O)O` is 101% (inactive). Same read-out and setting: the figure for `NCC1(CC(=O)O)CCCCC1` is 98.6% (inactive). Take `C[N+]1(C)[C@@H]2CC[C@H]1CC(OC(=O)C(CO)c1ccccc1)C2` (stereo not given in full): the remaining activity was 93.2% (inactive). On the same count and under the same terms, to `CN1C[C@@H](NS(=O)(=O)N(C)C)C[C@@H]2c3cccc4c3c(cn4C)C[C@H]21` belongs 113% (inactive). As to `O=C1NCN(c2ccccc2)C12CCN(CC1COc3ccccc3O1)CC2` (stereo not given), the remaining activity is 93.6% (inactive).

In the case of `N#CC(C#N)=Cc1ccc(O)c(O)c1`, the remaining activity is 120% (inactive).

Tested on in another test: not listed separately
Briefly: growth inhibition of DIPG glioma cells, dose response, cell-based, SU-DIPG-XVII, MIPE5.0, CellTiter-Glo, qHTS (AID 1347060; cut-off not given, nearly all actives have AC50 up to about 26 µM;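 as to AC50: cells exposed to compound for 48 hours before viability readout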). To be noted: SU-DIPG-XVII viability, CellTiter-Glo ATP luminescence. On the technique in general: In ATP-based viability assays light output follows the ATP content of the culture.
For the compound `Cn1c(CCCC(=O)O)nc2cc(N(CCCl)CCCl)ccc21`, the concentration at half-maximal activity (AC50) is 20.9 µM (active). In the case of `C#C[C@]1(O)C=C[C@H]2[C@@H]3CCC4=CC(=O)CC[C@@H]4[C@H]3CC[C@@]21CC`, the compound was classed as inactive. On to `Fc1ccc(C(OCCN2CCN(CCCc3ccccc3)CC2)c2ccc(F)cc2)cc1`, for which the half-maximal activity concentration (AC50) is 14.8 µM (active). Consider `COC[C@@H](NC(C)=O)C(=O)NCc1ccccc1`, for which the compound was called inactive. Regarding `C[C@]12CC[C@H](O)CC1=CC[C@@H]1[C@@H]2CC[C@]2(C)C(=O)CC[C@@H]12`, the call was inactive.

For the compound `NCC1(CC(=O)O)CCCCC1`, the call was inactive. With `CCCC[N+]1(C)[C@@H]2CC(OC(=O)[C@H](CO)c3ccccc3)C[C@H]1[C@@H]1O[C@@H]12` (stereo not given in full), the compound was classed as inactive.

Tested on in the next test: not listed separately
Briefly: growth inhibition of DIPG glioma cells, dose response, cell-based, SU-DIPG-XIII, MIPE4.0, CellTiter-Glo, qHTS (AID 1347061; cut-off not given, nearly all actives have AC50 up to about 37 µM;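 also: cells exposed to compound for 48 hours before readout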). To be noted: SU-DIPG-XIII viability, CellTiter-Glo ATP luminescence.
Turning to `Cc1cccc(C)c1NC(=O)CN1CCCC1=O`, the result was inactive. As to `C#C[C@]1(O)C=C[C@H]2[C@@H]3CCC4=CC(=O)CC[C@@H]4[C@H]3CC[C@@]21CC`, the result was inactive. Take `Fc1ccc(C(OCCN2CCN(CCCc3ccccc3)CC2)c2ccc(F)cc2)cc1`: the AC50 is 20.9 µM (active). On to `C[C@]12CC[C@H](O)CC1=CC[C@@H]1[C@@H]2CC[C@]2(C)C(=O)CC[C@@H]12`, for which the compound was called inactive. With `NCC1(CC(=O)O)CCCCC1`, the result was inactive. Same read-out and setting: to `CCCC[N+]1(C)[C@@H]2CC(OC(=O)[C@H](CO)c3ccccc3)C[C@H]1[C@@H]1O[C@@H]12` (stereo not given in full) belongs “inactive”; to `COc1ccc(C(=O)c2c(C)n(CCN3CCOCC3)c3ccccc23)cc1`, “inactive”.

Tested on in another test: not listed separately
Put plainly: growth inhibition of DIPG glioma cells, dose response, cell-based, JHH-DIPG-1, MIPE4.0, CellTiter-Glo, qHTS (AID 1347062; cut-off not given, nearly all actives have AC50 up to about 27 µM;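 as to AC50: cells exposed to compound for two days before readout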). The following applies: JHH-DIPG-1 viability, CellTiter-Glo ATP luminescence.
On to `Cc1cccc(C)c1NC(=O)CN1CCCC1=O`, for which the outcome was inactive.

As for `C#C[C@]1(O)C=C[C@H]2[C@@H]3CCC4=CC(=O)CC[C@@H]4[C@H]3CC[C@@]21CC`, the outcome was inactive. Take `Fc1ccc(C(OCCN2CCN(CCCc3ccccc3)CC2)c2ccc(F)cc2)cc1`: the AC50 is 14.8 µM (active). In the case of `COC[C@@H](NC(C)=O)C(=O)NCc1ccccc1`, the outcome was inactive. Still for that read-out and setting: the entry for `C[C@]12CC[C@H](O)CC1=CC[C@@H]1[C@@H]2CC[C@]2(C)C(=O)CC[C@@H]12` is “inactive”.

On to `NCC1(CC(=O)O)CCCCC1`, for which the call was inactive. As for `CCCC[N+]1(C)[C@@H]2CC(OC(=O)[C@H](CO)c3ccccc3)C[C@H]1[C@@H]1O[C@@H]12` (stereo not given in full), the compound was classed as inactive.

Consider `COc1ccc(C(=O)c2c(C)n(CCN3CCOCC3)c3ccccc23)cc1`, for which the compound was called inactive.
